# Assay outcomes: PubChem, The Scripps Research Institute Molecular Screening Center
# Most compounds without a hit are left out; they make up all but 2.3% or so of the library.
# bovine MsrA act – bovine methionine sulfoxide reductase A activation | AID 602163 | purified bovine MsrA, absorbance read-out | actives 0.3% (n = 360,000) | activation, % at 10.6 µM; in the data active = activation above about 7.5%
# MsrA inh – inhibitors of bovine MsrA. inhibition, % at 15.5 µM. AID 651718. actives 0.75% (n = 360,000). purified bovine MsrA, absorbance read-out; in the data active = inhibition above about 4.5%
# ZTA DNA inh – counter-screen for EBNA-1 inhibitors: inhibitors of Epstein-Barr virus ZTA | ZTA-DNA binding, fluorescence polarization | inhibition, % at 11 µM | actives 0.15% (n = 320,000) | AID 2234; in the data active = inhibition above about 33%
# Target sequence (P03206 whole entry, looked up): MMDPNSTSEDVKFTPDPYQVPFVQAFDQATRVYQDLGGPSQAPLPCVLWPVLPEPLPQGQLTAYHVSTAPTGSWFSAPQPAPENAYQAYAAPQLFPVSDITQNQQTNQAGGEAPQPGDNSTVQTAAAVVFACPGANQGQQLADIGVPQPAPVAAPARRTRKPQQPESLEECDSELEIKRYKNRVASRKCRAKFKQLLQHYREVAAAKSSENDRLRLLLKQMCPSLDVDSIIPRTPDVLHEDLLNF
# PP1 counter – counter-screen for PP5 inhibitors: inhibitors of human PP1-alpha; P62136; actives 0.9% (n = 320,000); purified PP1alpha, OMFP fluorescence; inhibition, % at 6.7 µM;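 active = inhibition above the mean inhibition of all tested compounds plus 3 SD, computed separately for each screening campaign, cut at about 15% in these data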
# Target sequence (P62136 whole entry, looked up): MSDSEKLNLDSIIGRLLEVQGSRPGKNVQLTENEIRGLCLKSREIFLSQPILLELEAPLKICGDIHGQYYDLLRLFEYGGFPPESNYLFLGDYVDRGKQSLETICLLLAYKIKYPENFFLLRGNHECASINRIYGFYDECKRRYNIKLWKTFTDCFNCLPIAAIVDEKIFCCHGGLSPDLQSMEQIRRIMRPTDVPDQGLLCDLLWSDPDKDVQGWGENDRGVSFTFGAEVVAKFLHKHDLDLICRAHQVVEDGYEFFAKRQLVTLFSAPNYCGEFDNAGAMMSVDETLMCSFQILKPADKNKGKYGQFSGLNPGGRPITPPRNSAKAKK
# PP5 inh – blocks human protein phosphatase 5 activity. inhibition, % at 6.7 µM. purified PP5c, OMFP substrate fluorescence. actives 0.18% (n = 320,000). P53041;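 active = inhibition above the campaign's mean inhibition across all tested compounds plus 3 SD, cut at about 9.5% in these data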
# EBNA-1 inhibitor – blocks EBNA-1 binding to DNA. actives 0.34% (n = 300,000). EBNA-1 DNA binding, fluorescence polarization. inhibition, % at 14.8 µM; in the data active = inhibition above about 28%
# Hits are given with their value; - = inactive; . = no result given.
SMILES,bovine MsrA act,MsrA inh,ZTA DNA inh,PP1 counter,PP5 inh,EBNA-1 inhibitor
CN(C)c1ccc([C@@H]2[C@@H]([N+](=O)[O-])[C@H]3C=Cc4ccccc4N3[C@H]2C(=O)c2ccc(Cl)cc2)cc1,-,-,-,16.1,-,-
S=C1Cc2ccccc2N1,26,-,.,.,.,.
O=C(NCc1cccc(Cl)c1)c1ccc(-n2ccnc2)c2ccoc12,-,-,.,.,.,.
O=C(Nc1cccc(C(=O)O)c1)/C(=C\c1ccccc1)NC(=O)c1ccccc1,-,-,-,-,-,-
CC(C)NC(=O)N(C)C[C@H]1OCc2cn(nn2)CCCC(=O)N([C@H](C)CO)C[C@@H]1C,.,-,.,.,.,.
Cc1ccc(/C=N/NC(=O)c2nnn(-c3nonc3N)c2CN(C)C)o1,-,-,-,-,-,-
COc1ccc(/C=C/C(=O)Oc2ccc(/C=N/NC(=O)COc3c(C)cccc3C)cc2)cc1,-,-,-,-,-,-
COc1ccc(-c2nc3ncccc3o2)cc1NC(=O)c1cccs1,-,-,-,-,-,-
Cc1cccn2c(Nc3ccccc3)c(-c3ccccn3)nc12,-,-,-,-,-,-
Cn1cccc1/C=C(/C#N)c1ccc(F)cc1,-,5.6,-,-,-,-
COC(=O)COc1c(/C=C\c2nc(O)c([N+](=O)[O-])c(=O)[nH]2)cccc1OC,-,-,-,-,-,-
Cc1ccc(C(=O)Nc2ccc([N+](=O)[O-])cn2)o1,-,4.6,-,-,-,-
Cc1cc(C(=O)N/N=C/C=C/c2ccc3c(c2)OCO3)n[nH]1,-,8.9,-,-,-,-
O=C(CN(C(=O)CNC(=O)c1ccco1)c1ccc(Cl)c(Cl)c1)NC1CCCCC1,-,-,-,-,-,-
CC1(OC(=O)C2CCCC2)C(=O)C=C2C=C(c3ccsc3)N(CCc3c[nH]c4ccccc34)C=C2C1=O (stereo unspecified),-,.,-,17,-,-
Cc1cccc(/N=C/c2ccccn2)n1,-,-,-,-,-,-
Cc1ccc(/C(O)=C2/C(=O)C(=O)N(c3ccccn3)C2c2ccc([N+](=O)[O-])cc2)cc1 (stereo unspecified),-,-,-,16,-,-
CCOC(=O)c1cc(-c2ccc(OC)cc2)nn1-c1ccccc1C(=O)O,-,-,-,17,-,-
O=C(O)C(CO)N=Cc1c(O)c2ccccc2oc1=O (stereo unspecified),-,4.6,-,-,-,-
CCN(CC)S(=O)(=O)c1ccc(C(=O)NCc2n[nH]c(=S)n2-c2ccc(Cl)c(Cl)c2)cc1,-,-,-,-,-,-
CN(C)c1nc(C#N)nc(N2CCOCC2)n1,-,-,-,-,-,-
O=c1cc(-c2ccc(O)cc2)oc2c(C3O[C@H](CO)[C@@H](O)[C@H](O)[C@H]3O)c(O)cc(O)c12 (stereo partly specified),-,-,-,-,-,-
CCc1noc(C)c1C(=O)OCC(=O)N(CC)c1c(N)n(Cc2ccccc2)c(=O)[nH]c1=O,-,-,-,-,-,-
CC(C)[C@H](NS(=O)(=O)c1ccccc1)C(=O)OCC(=O)N1N=C(c2ccc(Cl)cc2)CC1c1ccco1 (stereo partly specified),-,-,-,16,-,-
CCCCCn1c(N2CCC(Cc3ccccc3)CC2)nc2c1c(=O)[nH]c(=O)n2C,-,.,-,16.4,-,-
SMILES,bovine MsrA act,MsrA inh,ZTA DNA inh,PP1 counter,PP5 inh,EBNA-1 inhibitor
N/C(=N\N=C\c1ccc([N+](=O)[O-])cc1)c1nonc1N,-,-,-,-,-,-
COc1ccc2c3c(cccc13)N(C)N=C2C,-,-,-,17,-,-
CC1(C)CC(=O)C=C(c2cccc(Br)c2)C1,-,-,-,-,-,.
Cc1ccc(C(=O)C2=C(O)C(=O)N(Cc3ccco3)C2c2cccc(Cl)c2)o1 (stereo unspecified),-,-,-,25,-,-
Nc1ccccc1SC(CC(=O)c1ccccc1)c1cccc([N+](=O)[O-])c1 (stereo unspecified),8.1,-,.,.,.,.
Cc1nc(-c2ccc(S(=O)(=O)N3CCN(c4ccccc4)CC3)cc2)co1,-,-,-,-,-,-
COc1ccc2nc(Cl)c(/C=N/Nc3ccccn3)cc2c1,-,-,-,16,-,-
COc1ccc(C=C(C#N)C(=O)c2ccccc2)cc1,-,-,.,.,.,.
Cc1ccc(/C=C(\C#N)C(=O)NCc2ccco2)o1,-,-,-,-,-,-
O=C1NCCN(Cc2cccc(Oc3ccccc3)c2)C1CC(=O)N1CCCO1 (stereo unspecified),-,-,-,-,-,-
Oc1cccc(C=NNc2ccccn2)c1,-,-,.,.,.,.
CCOC(=O)c1ccc(CNCc2ccc(Br)cc2)cc1,-,-,-,-,-,-
CCSCc1nnc(SCC(=O)Nc2ccc(OC)cc2)n1C,-,-,-,-,-,-
Cc1ccc(NC(=S)NNc2ccc([N+](=O)[O-])cc2S(=O)(=O)Nc2ccccc2C(=O)O)cc1C,-,-,-,17,-,-
C/C(=N\NC(=O)COc1ccc(C(C)(C)C)cc1)c1ccc(-n2ccnc2)cc1,-,-,-,15.3,-,-
Cc1sc(=NC(=O)c2ccco2)n(C)c1-c1ccccc1,-,-,-,-,-,-
COc1cc2[nH]c(=O)n(CCCC(=O)N3CC=C(c4ccccc4)CC3)c(=O)c2cc1OC,-,-,-,-,-,-
COCCCNC(=O)C1CCC(CNS(=O)(=O)c2ccc(Cl)cc2)CC1 (stereo unspecified),-,-,-,-,-,-
Cc1ccc(NC(=O)C(=O)NCCc2c[nH]c3ccccc23)cc1C,-,-,-,-,-,-
Cc1cc(C(=O)N/N=C/c2c(C)[nH]n(-c3ccccc3)c2=O)n[nH]1,-,-,-,-,-,-
CCC1=NN2C(=N)/C(=C/c3cc(C)n(Cc4ccccc4)c3C)C(=O)N=C2S1,-,-,-,15.8,-,-
Cc1cccc2c1N(CCCOc1ccccc1)C(=O)C2=O,-,-,-,17,-,-
Cc1ccc(Cl)cc1N1CCN(C(=O)CSc2ccsc2[N+](=O)[O-])CC1,-,-,-,17,-,-
CC(Sc1nnc(NCc2ccccc2)s1)C(=O)Nc1ccc2c(c1)C(=O)c1ccccc1C2=O (stereo unspecified),-,-,-,17,-,-
COC(=O)c1c(NC(=O)COC(=O)[C@@H](NS(=O)(=O)c2cccc(Cl)c2)C(C)C)sc2c1CCC2,-,-,-,15,-,-
SMILES,bovine MsrA act,MsrA inh,ZTA DNA inh,PP1 counter,PP5 inh,EBNA-1 inhibitor
Cc1cc(Br)cn2c(Cc3cccc(F)c3)c(-c3ccco3)nc12,.,-,.,.,.,.
CC(Sc1ccc2ccccc2n1)C(=O)O (stereo unspecified),-,-,.,.,.,.
COc1cccc(CNC(=O)[C@H]2CCCN2C(=O)[C@H]2CCCN2C(=O)c2ccccc2)c1,.,-,.,.,.,.
COc1ccc(C2C/C(=N\O)C(C)(C)O2)cc1 (stereo unspecified),-,-,-,17.1,-,-
COc1cccc(C2Nc3c(F)cc(Br)cc3C3C=CCC32)c1OC (stereo unspecified),-,-,-,-,-,-
CCS(=O)(=O)N1CCN(c2ccc([N+](=O)[O-])c(NC(C)c3ccccc3)c2)CC1 (stereo unspecified),-,7.3,-,-,-,-
